High-throughput results (PubChem)
An excerpt weighted towards active compounds, which were near 2.4% of everything screened.
POLH inh – inhibitors of human DNA polymerase eta; actives 1.2% (n = 390,000); recombinant Pol eta, fluorescent DNA replication assay; Q9Y253; Potency, µM (top dose mostly 114 µM), without a hit: at the highest dose activity change, negative = inhibition, usual class: inhibitors; further: on the % scale 0 is the no-effect control and ±100 the full control effect
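Fluorescent replication assay: 50 nM final substrate added after a 15 min room-temperature compound preincubation with 10 nM enzyme. Signal taken at 0 min and again at 10 min.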
WRN inhibitor – inhibitors of human WRN helicase; WRN helicase unwinding, fluorescent forked duplex, kinetic; AID 651768; actives 0.46% (n = 360,000); Q14191; Potency, µM (highest dose often 114 µM), for the others: at the highest dose activity change, negative = inhibition, most hits filed as inhibitors; further: on the % scale 0 is the no-effect control and ±100 the full control effect; nearly all actives have a fitted effect of over 55% in size
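WRN at 20 nM final preincubated with compound 15 min at room temperature; reaction started with 100 nM fluorophore/quencher forked duplex oligonucleotide and 2 mM ATP final. Unwinding followed kinetically by red fluorescence (ex 525, em 598 nm).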
Pol iota inh – DNA polymerase iota (human) inhibition | Q9UNA4 | Pol iota fluorescent replication assay, 10 min | Potency, µM (doses to about 115 µM), for inactives: at the top dose activity, negative = inhibition, actives largely listed as inhibitors | actives 1% (n = 390,000)
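Pol iota at 10 nM preincubated 15 min with compounds at room temperature; reaction started with fluorescent substrate, 50 nM final. Fluorescence read kinetically at 0 and 10 min; buffer-only wells as negative control.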
POLB inh – DNA polymerase beta (human) inhibition; Pol beta primer extension/strand displacement, fluorescence kinetic; actives 1.3% (n = 340,000); Potency, µM (doses to about 114 µM), for the others: at the highest dose activity change, negative = inhibition, actives largely listed as inhibitors; AID 485314; P06746; further: on the % scale 0 is the no-effect control and ±100 the full control effect
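Kinetic readout of DNA synthesis with strand displacement by Pol beta. Compound and 10 nM enzyme sit 15 min at room temperature; 50 nM substrate starts the reaction, read immediately and at 10 min.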
Pol kappa inh – blocks human DNA polymerase kappa activity. Q9UBT6. purified Pol kappa, fluorescent DNA synthesis assay, 10 min. Potency, µM (highest dose often 107 µM), without a hit: top-dose activity, negative = inhibition, most hits filed as inhibitors. actives 0.53% (n = 400,000). AID 588579; further: on the % scale 0 is the no-effect control and ±100 the full control effect
Target sequence (Q9UBT6 whole entry, looked up): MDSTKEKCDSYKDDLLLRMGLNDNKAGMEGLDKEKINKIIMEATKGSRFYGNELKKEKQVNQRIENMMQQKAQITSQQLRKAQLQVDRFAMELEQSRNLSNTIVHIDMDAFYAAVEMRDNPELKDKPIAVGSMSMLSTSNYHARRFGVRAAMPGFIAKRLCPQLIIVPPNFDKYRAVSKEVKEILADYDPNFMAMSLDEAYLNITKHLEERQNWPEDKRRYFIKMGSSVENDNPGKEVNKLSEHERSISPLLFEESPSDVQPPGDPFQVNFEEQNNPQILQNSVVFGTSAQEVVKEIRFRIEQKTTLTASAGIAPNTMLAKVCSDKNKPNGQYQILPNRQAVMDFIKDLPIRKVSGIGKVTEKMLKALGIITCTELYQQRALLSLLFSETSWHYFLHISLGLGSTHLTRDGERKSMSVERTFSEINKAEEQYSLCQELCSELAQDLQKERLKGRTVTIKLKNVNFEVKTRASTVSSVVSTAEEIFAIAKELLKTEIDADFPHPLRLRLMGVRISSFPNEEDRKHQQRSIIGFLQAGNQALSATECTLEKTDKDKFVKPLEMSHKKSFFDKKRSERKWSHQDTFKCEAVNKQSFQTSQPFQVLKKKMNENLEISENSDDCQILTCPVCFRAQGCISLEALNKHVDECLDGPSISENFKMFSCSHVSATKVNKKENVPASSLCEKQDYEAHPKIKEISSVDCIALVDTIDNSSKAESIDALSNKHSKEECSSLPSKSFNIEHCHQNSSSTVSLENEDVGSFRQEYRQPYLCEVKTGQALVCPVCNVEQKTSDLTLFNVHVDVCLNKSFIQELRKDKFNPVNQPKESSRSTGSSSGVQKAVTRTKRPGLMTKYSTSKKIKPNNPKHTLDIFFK
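Activity was followed as the change in fluorescence between reads at 0 and 10 min after starting the reaction with 50 nM substrate. Beforehand, 10 nM polymerase had been preincubated with compound for 15 min at room temperature.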
FEN1 inhibitor – inhibitors of human flap endonuclease 1. P39748. Recombinant FEN1 flap cleavage, fluorescence, 15 min. Potency, µM (doses to about 114 µM), without a hit: at the top dose activity change, negative = inhibition, usual class: inhibitors. actives 0.35% (n = 390,000); further: on the % scale 0 is the no-effect control and ±100 the full control effect; nearly all actives have a fitted effect of over 65% in size
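Enzyme 10 nM, 15 min RT preincubation with compound; start with substrate 50 nM final; reads at 0 and 15 min; qHTS titration, four-parameter Hill fit.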
Starred values were filed as active, the others as inactive; u = inconclusive; x = no result given; [ ] = remark or other dose. The call rests on the fitted dose curve; in most records, active means well fitted curve in the direction sought with a large enough effect; inconclusive means small, poorly fitted or top-dose-only effect, or another doubt; inactive means no such curve, though single readings can be large; an effect the other way counts as inactive or inconclusive. Potency means the concentration at half of the fitted maximal effect.

SMILES	POLH inh	WRN inhibitor	Pol iota inh	POLB inh	Pol kappa inh	FEN1 inhibitor
COc1ccc(NC(=O)CN(c2ccc([N+](=O)[O-])cc2)S(=O)(=O)c2ccccc2)cc1	-17%	0%	5%	0.11µM*	-5%	10%
Cc1ccc(NC(=O)CSc2nc(NS(=O)(=O)c3ccccc3)cc(=O)[nH]2)cc1	22µM*	50µM*	u	22µM*	22µM*	79µM*
O=C(Nc1cccc(S(=O)(=O)NC2=NCCCCC2)c1)c1cc(-c2ccccc2)nc2ccccc12	-4%	-4%	9%	9%	-10%	-17%
COC(=O)c1cccc(Nc2c(-c3ccc(OC)cc3)nc3nc[nH]n23)c1	-4%	x	20%	0%	-5%[60.1 µM]	-12%
Cn1c(/N=C/c2c(O)ccc3ccccc23)nc2ccccc21	89µM*	45µM*	7.9µM*	50µM*	-5%	u
Cc1cccc(N=C2C(=O)Nc3c(Cl)cccc32)c1	-4%	1%	u	2%	-12%	-9%
O=C(/C=C/c1ccccc1)c1cc(Br)ccc(=O)c1O	u	u	3.2µM*	u	40µM*	u
CCOC(=O)c1ccc(CC(=O)c2oc3cc(O)ccc3c2C)o1	-5%	-16%[57.1 µM]	57%	3%	-19%	-13%
C=CCOc1cccc(C2/C(=C(/O)c3ccc4c(c3)CC(C)O4)C(=O)C(=O)N2CCN2CCOCC2)c1 (stereo not given)	-3%	-1%[11.6 µM]	89µM*	-19%	-14%	14%
CC(NC(=O)/C(C#N)=C/c1ccc(Cl)c([N+](=O)[O-])c1)c1ccccc1 (stereo not given)	-20%	-7%	-8%	-1%	-12%	-20%
C=CCSc1nc(-c2ccccc2)c(C#N)c(=O)[nH]1	-7%	-5%	75%	-6%	6%	-11%
CC1Cc2cc(S(=O)(=O)NCc3ccc(N(C)C)cc3)ccc2N1C(=O)C1CCC1 (stereo not given)	-21%	x	-6%	-23%	-16%	-1%
Cc1cc(Oc2ccccc2)nc(C#N)n1	x	x	u	x	-4%	-13%
O=C(C=Cc1ccco1)c1ccco1	-1%	-23%	u	x	u	-13%
CCCn1c(SCC(=O)N2c3ccccc3Sc3ccccc32)nc2c1c(=O)n(C)c(=O)n2C	-2%	0%	89µM*	-6%	-9%	9%
CCc1ccc(N=C2NC(=O)CC(C(=O)Nc3ccc(OC)cc3)S2)cc1 (stereo not given)	u	x	-8%	18µM*	-17%	-2%
COc1ccc(NC(=O)CSc2ccc(-c3sc(C)nc3C)nn2)cc1OC	-7%	-1%	u	25µM*	-18%	1%
O=c1cc(-c2c(O)c3ccccc3n(Cc3ccccc3)c2=O)[nH][nH]1	u	u	u	8.9µM*	79µM*	u
Nc1c(C(=O)Nc2ccc(Br)cc2)sc2nc(-c3ccco3)ccc12	-5%	-21%	5%	-26%	-8%	-11%
COc1cc(OC)cc(OC(=O)c2ccc3c(=O)n4c(nc3c2)CCC4)c1	40µM*	-2%[11.6 µM]	40µM*	x	-25%	-6%
Cc1ccc(O)c(C(=O)c2cc(C#N)c(=O)n(-c3nccs3)c2)c1	40µM*	-35%	u	25µM*	-43%	-32%
Cc1ccc(-n2nc3cc(C)c(N)cc3n2)cc1	-7%	-6%	1%	46%	-9%	-13%
C(=NN=C(NN=Cc1cccs1)NN=Cc1cccs1)c1cccs1	-6%	-4%	79µM*	x	-3%	u
COc1ccccc1C(=O)NC1(C(F)(F)F)C(=O)Nc2c1c(=O)[nH]c(=O)n2-c1ccccc1 (stereo not given)	0%	x	-11%	13%	1%	6%
Cc1ccc(OCCC(=O)OCC(=O)Nc2ccc(Cl)cn2)cc1	16µM*	-13%[57.1 µM]	u	-21%	-38%	-5%
SMILES	POLH inh	WRN inhibitor	Pol iota inh	POLB inh	Pol kappa inh	FEN1 inhibitor
CC(=O)Nc1ccc(NC(=O)c2ccco2)cc1	4%	1%	19%	-4%	-2%	-14%
Cc1nc(CNS(=O)(=O)c2cccc(F)c2)cs1	5%	-2%	-29%	34%	-5%	-2%
Cc1ccc(S(=O)(=O)N2CCC(C(=O)OC3CCOC3=O)CC2)cc1C (stereo not given)	-11%	5%	43%	x	-2%	-7%
Cc1c2ccccc2nc2c(F)c(NCCO)c(F)c(F)c12	u	u	u	u	79µM*	u
O=C(COC(=O)c1n[nH]c2ccccc12)NC(=O)NC12CC3CC(CC(C3)C1)C2	u	-11%	-45%	35µM*	-8%	4%
O=[N+]([O-])c1ccc(NN=Cc2cccc3ccccc23)cc1	8%	-5%	11%	x	4%	-12%
Cn1c2ccccc2c(=O)c2ccc(C#CC3(N)CCCCC3)cc21	-10%	40%	u	35µM*	u	22µM*
O=C1CSC(=S)N1Nc1ccccc1	-9%	u	32µM*	x	-6%	9%
O=C(CSc1ccccn1)Nc1cccc(NC(=O)CSc2ccccn2)n1	-6%	-12%	u	10µM*	-19%	-15%
COC(=O)N1CCC2(CC1)CN(C(=O)Nc1ccc(OC)cc1)C2	x	x	x	x	3%[60.1 µM]	x
Cc1cc(C)cc(C(=O)Nc2ccc(-c3nc4ncccc4o3)cc2)c1	u	x	-4%	14µM*	-9%	11%
CCCCCCCCN1[C@@H](CC(C)=O)c2ccc(/C=C/C(C)=O)cc2S1(=O)=O	x	x	u	x	14%	1%
CCOC(=O)C1Nc2ccc(C(F)(F)F)cc2C2c3ccccc3CC12 (stereo not given)	-13%	14%	30%	x	6%	3%
CCCNC(=O)COC(=O)/C=C/c1ccco1	u	-4%	-17%	u	-18%	-16%
Cc1ccc(-n2c(SCC(N)=O)nc3c(oc4ccccc43)c2=O)cc1C	-13%	x	-17%	11%	1%	-1%
CCCn1c(SCC(=O)NC(=O)NCc2ccccc2)n[nH]c1=O	-13%	-1%	29%	x	18%	4%
CCOC(=O)COc1ccc(/C=C(\C#N)c2nc3ccc(C)cc3[nH]2)cc1OC	79µM*	x	u	11µM*	u	7%
Cc1sc(C(C2C(=O)CC(C)(C)CC2=O)C2C(=O)CC(C)(C)CC2=O)cc1[N+](=O)[O-]	-2%	-9%[11.6 µM]	16µM*	-20%	-7%	u
CC(=O)Nc1ccc(C(=O)OCC(=O)N2CCCC2=O)cc1	-15%	-25%	40%	x	-1%	-2%
O=C(NCc1ccco1)C1c2ccccc2Oc2ccccc21	7.9µM*	u	u	18µM*	u	-1%
